PubChem BioAssay AID1578 (Sanford-Burnham Center for Chemical Genomics, 2009)
Hit rate of the full screen: of about 290,000 compounds, about 3,000 (1%) were called active. What follows is part of a selection rich in actives, with near analogues and random picks from the rest. Unmarked numbers belong to inactive results. Rule as the data show it: active = inhibition mostly above about 36% (no sharp cut-off); inactive = mostly below about 34%.

assay: inhibition of NOD1-driven NF-kB reporter – cell-based, luminescence, uHTS, primary screen (AID 1578); details: NOD1-driven NF-kB luciferase reporter cells, at 4 µM, hits give high values;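 also: HEK-293T reporter cells stimulated with the NOD1 agonist gamma-tri-DAP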

Compound | inhibition
Oc1ccc2ccccc2c1/C=N/Nc1ccccc1 | -38.9%
O=C(CCCN1C(=O)/C(=C\c2cccs2)SC1=S)Nc1ccccn1 | 4.3%
O=CN1CCN(C(=O)c2ccc(-c3nc4ccccc4s3)s2)CC1 | -25.6%
CC(C)C(NC(=O)C(C)N1C(=O)c2ccccc2C1=O)c1ccccc1 (configuration not stated) | -7.4%
CCOc1ccc(S(=O)(=O)NCCSCc2ccco2)cc1 | 3.8%
Cc1cc(Cl)ccc1NC(=S)NC1CCCC1 | 24%
Cc1ccc2nsnc2c1S(=O)(=O)Nc1ccccc1C(=O)O | -10.2%
O=C(NCCCN1CCCC1=O)[C@H](CSCc1ccccc1)N1Cc2ccccc2C1=O | 1.9%
CCOC(=O)c1ccc(NC(=O)CN2C(=O)C(CC)SC(CC)C2=O)cc1 (configuration not stated) | -15.5%
COc1ccccc1OC(=O)C1CC(=O)N(c2ccc(Cl)cc2)C1 (configuration not stated) | -7.8%
Fc1ccc(NC(=S)Nc2ccc(F)c(Cl)c2)cc1Cl | 74.1% (active)
COc1ccc(CCNC(=O)CNC(=O)c2nn(-c3ccc(OC)c(OC)c3)c(=O)c3ccccc23)cc1OC | -4.9%
O=C(CSc1ccc2nnc(-c3ccncc3)n2n1)Nc1ccc2c(c1)OCCO2 | 9.6%
CC1CC(=O)N(CC(=O)NCc2ccccc2)c2ccccc2S1(=O)=O (configuration not stated) | -32.8%
CCOC(=O)C1=C(CSc2nc3ccccc3s2)NC(=O)NC1c1ccc(OC)cc1 (configuration not stated) | 67.5% (active)
O=C(N/N=C/c1coc2ccc(Cl)cc2c1=O)c1cc(O)cc(O)c1 | 31.6%
CSc1ccc(/C=N/Nc2ccc(Cl)c(C(=O)O)c2)cc1 | -22.8%
CC1(C)OC(=O)CC1C(=O)NCc1ccccc1 (configuration not stated) | -18.4%
Cc1nc2ccc(NC(=O)c3cccs3)cc2c(=O)n1Cc1ccc(Cl)cc1 | 23%
O=C(NC(=O)c1cccc(Cl)c1)OC[C@@H]1CCCN2CCCCC12 (some centres not stated) | 14.2%
CCn1cc([N+](=O)[O-])c(C(=O)N2N=C(c3ccc(Cl)c(Cl)c3)CC2c2ccccc2O)n1 (configuration not stated) | -14.7%
CC(=O)Nc1c(C)cc(S(C)(=O)=O)cc1C | -12.2%
O=C(NCc1ccccc1)C(=O)Nc1cccc(C(=O)O)c1 | 39.8% (active)
ClCc1nc2ccccc2c2ccccc12 | 64.7% (active)

Compound | inhibition
Cc1ccc(NC(=O)C(=Cc2ccc(C(=O)O)cc2)C(=O)Nc2ccc(C)cc2C)c(C)c1 | 9.9%
Cc1c(Cl)c([N+](=O)[O-])nn1CCCC(=O)Nc1cccc(O)c1 | -0.3%
O=Cc1cc(CCC(=O)O)ccc1O | 63% (active)
O=C(CN1CCN(c2ccc(F)cc2)CC1)Nc1cc(C(F)(F)F)ccc1Cl | -11.8%
O=C(CN1C(=O)/C(=C/c2ccccc2F)Sc2ccccc21)NCC1CCCO1 (configuration not stated) | 9.1%
Cc1ccc(C(=O)NCC(=O)N2CCN(S(=O)(=O)c3cccs3)CC2)s1 | -28.4%
O=C(CCl)N(Cc1cccc([N+](=O)[O-])c1)c1cccc(Cl)c1 | 101% (active)
CC1CN(C(=O)CCNC(=O)c2ccc(Cl)cc2)CC(C)O1 (configuration not stated) | -15.6%
COc1ccc(OC)c(C(=O)NC(CC(N)=O)c2ccc(N3CCC(N4CCCC4)CC3)c([N+](=O)[O-])c2)c1 (configuration not stated) | 5.4%
CCCCOc1cccc(C(=O)NC(=S)Nc2cccc(NC(=O)c3ccccc3Cl)c2)c1 | -15.9%
N#Cc1nc(Cc2ccccc2)oc1NCc1ccccc1 | -5.9%
CN=C1SC(CC(=O)Nc2ccc(F)cc2F)C(=O)N1/N=C/c1ccc(OC(F)F)c(OC)c1 (configuration not stated) | -35.2%
COc1ccc(C(=O)NCc2nnc(SCC(=O)N3CCCC3)o2)cc1 | -25.5%
CC(C)(C)C(=O)NC(NC(=S)Nc1sc2c(c1C#N)CCCC2)C(Cl)(Cl)Cl (configuration not stated) | 46.4%
CCn1cc(CN2CCc3c([nH]c4ccccc34)C2c2ccc(F)c(OC)c2)c(C)n1 (configuration not stated) | -23.6%
Cc1nonc1NC(=O)CSc1nc(C23CC4CC(CC(C4)C2)C3)nc2ccccc12 | 2.5%
COc1ccccc1N/C(N)=N/c1nc(CSc2ccc(C)cc2)cc(=O)[nH]1 | 53% (active)
C=C(C)c1cccc(C(C)(C)NC(=O)Nc2cc(C)ccc2OC)c1 | -33%
Cc1ccsc1C1C(C#N)=C(N)OC2=C1C(=O)CCC2 (configuration not stated) | -6.1%
Cc1nnc(SCC(=O)c2ccccc2F)n1Cc1ccccc1 | -6.1%
C=CCn1c(C)cc(C2=NNC(=NC(C)(C)C)SC2)c1C | 65%
COc1ccc(C(=O)NCc2ccc(-c3nc4ccccc4s3)cc2)cc1OC | -86.1%
CC1=NNC(=O)/C1=C\c1cn(-c2ccccc2)nc1-c1ccccc1 | 64.7% (active)
